This is part of a sample that, as a whole, favours compounds with a hit. Of some 79,000 tested, about 15% had one in any assay. A number with no mark means an inactive call. The source made the active and inactive calls. No stated cut-off is given here; in the data, active means growth inhibition above about 70%; inactive means the rest.
Key:
[1] = NCI Yeast Anticancer Drug Screen. Data for the rad52 strain (AID 147);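 further: 0% = growth of vehicle-treated control cultures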; settings: S. cerevisiae rad52 mutant growth inhibition, hits give high values
In short: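 Yeast strain carrying a DNA damage repair alteration was exposed to test compounds. Growth inhibition was measured relative to vehicle-treated controls.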

[2] = NCI Yeast Anticancer Drug Screen. Data for the wt1 strain (AID 149);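 further: 0% = growth of vehicle-treated wt1 cultures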; settings: S. cerevisiae wt1 strain (SPY 50644) growth inhibition, hits give high values
In short: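 Readout: yeast growth inhibition, normalised to vehicle controls, in the wt1 strain exposed to test compounds.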

[3] = NCI Yeast Anticancer Drug Screen. Data for the rad50EPP+ strain (AID 151);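 further: 0% = growth of vehicle-treated control cultures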; settings: S. cerevisiae rad50 mutant strain, hits give high values
In short: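 Yeast strain carrying rad50 alteration (rad50EPP+) exposed to compounds; growth inhibition measured relative to vehicle-treated controls.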

[4] = NCI Yeast Anticancer Drug Screen. Data for the rad50 strain (AID 155);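 further: 0% = growth of vehicle-only cultures of the same strain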; settings: S. cerevisiae rad50 strain growth inhibition, hits give high values
In short: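 Compounds were tested on a yeast strain with an engineered DNA damage repair alteration; the reported value is growth inhibition normalised to vehicle treatment.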

[5] = NCI Yeast Anticancer Drug Screen. Data for the mec2-1 strain (AID 157); settings: S. cerevisiae mec2-1 strain, hits give high values
In short: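 mec2-1 yeast strain, carrying an alteration in DNA damage repair or cell cycle control, was exposed to compounds; growth inhibition was measured relative to vehicle-treated controls.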

[6] = NCI Yeast Anticancer Drug Screen. Data for the rad14 strain (AID 159);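 further: 0% = growth of vehicle-treated control cultures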; settings: S. cerevisiae rad14 strain growth inhibition, hits give high values
In short: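 Compound-treated yeast with a defined DNA-repair lesion; growth inhibition normalised to vehicle-treated cultures.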

[7] = NCI Yeast Anticancer Drug Screen. Data for the sgs1 mgt1 strain (AID 161);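 further: 0% = growth of cultures given vehicle only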; settings: S. cerevisiae sgs1 mgt1 strain, hits give high values
In short: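 Growth of a repair-deficient yeast mutant was monitored after compound treatment and expressed as inhibition relative to vehicle-treated cultures.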

[8] = NCI Yeast Anticancer Drug Screen. Data for the CLN2oe strain (AID 163);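 further: 0% = growth of vehicle-only control cultures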; settings: S. cerevisiae CLN2oe strain, hits give high values
In short: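 Yeast cells carrying a defined cell-cycle control alteration were exposed to test compounds. Growth inhibition was scored against vehicle-treated control cultures.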

[9] = NCI Yeast Anticancer Drug Screen. Data for the cln2 rad14 strain (AID 165);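 further: 0% = growth equal to vehicle treated cultures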; settings: S. cerevisiae cln2 rad14 strain, hits give high values
In short: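 Yeast carrying cln2 and rad14 alterations (cell cycle control and DNA damage repair) were exposed to compounds. Growth inhibition was measured against vehicle-treated controls.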

[10] = NCI Yeast Anticancer Drug Screen. Data for the bub3 strain (AID 167); settings: S. cerevisiae bub3 mutant strain, hits give high values
In short: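 Growth of a checkpoint-deficient yeast mutant is measured after compound exposure. Values represent inhibition relative to vehicle.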

[11] = NCI Yeast Anticancer Drug Screen. Data for the mlh1 strain (AID 171);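 further: 0% = growth of vehicle-treated control cultures of the same strain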; settings: S. cerevisiae mlh1 strain growth inhibition, hits give high values
In short: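 Yeast carrying a defined genetic alteration in DNA damage repair or cell cycle control were exposed to test compounds. Growth inhibition was measured relative to vehicle-treated controls.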

[12] = NCI Yeast Anticancer Drug Screen. Data for the sgs1 strain (AID 173);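 further: 0% = growth of vehicle-only control cultures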; settings: S. cerevisiae sgs1 mutant, hits give high values
In short: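 Yeast mutant strains carrying defined defects in DNA damage repair or cell cycle control were exposed to test compounds. Growth inhibition was scored against vehicle-treated controls.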

[13] = NCI Yeast Anticancer Drug Screen. Data for the mlh1 rad18 strain (AID 175); settings: S. cerevisiae mlh1 rad18 strain growth inhibition, hits give high values
In short: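 Growth inhibition of the yeast strain was measured after compound exposure and expressed relative to vehicle-treated controls. The strain carries defined defects in DNA damage repair.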

[14] = NCI Yeast Anticancer Drug Screen. Data for the rad18 strain (AID 177); settings: S. cerevisiae rad18 mutant growth inhibition, hits give high values
In short: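 Yeast carrying a defined DNA damage repair alteration were exposed to compounds. Growth inhibition was expressed relative to vehicle-treated controls.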

[15] = at 5.0 µM (retest, dose inferred, filed as 0.5)
[16] = at 50.0 µM (retest, dose inferred, filed as 5.0)

## CN=C(N)N/N=C(\C)c1ccc2oc3ccc(/C(C)=N/NC(N)=NC)cc3c2c1
[1]; at 1.2 µM
  growth inhibition: 11%
[1]; at 3.7 µM
  growth inhibition: 28%
[1]; at 11.0 µM
  growth inhibition: 88% (active)
[1]; at 33.0 µM
  growth inhibition: 98% (active)
[1]; at 100.0 µM
  growth inhibition: 98% (active)
[2]; at 1.2 µM
  growth inhibition: -8%
[2]; at 3.7 µM
  growth inhibition: -21%
[2]; at 11.0 µM
  growth inhibition: 11%
[2]; at 33.0 µM
  growth inhibition: 98% (active)
[2]; at 100.0 µM
  growth inhibition: 98% (active)
[3]; at 1.2 µM
  growth inhibition: -17%
[3]; at 3.7 µM
  growth inhibition: 23%
[3]; at 11.0 µM
  growth inhibition: 70% (active)
[3]; at 33.0 µM
  growth inhibition: 96% (active)
[3]; at 100.0 µM
  growth inhibition: 98% (active)
[4]; at 1.2 µM
  growth inhibition: 34%
[4]; at 3.7 µM
  growth inhibition: 64%
[4]; [15]
  growth inhibition: 81% (active)
[4]; at 11.0 µM
  growth inhibition: 92% (active)
[4]; at 33.0 µM
  growth inhibition: 98% (active)
[4]; [16]
  growth inhibition: 98% (active)
[4]; at 50.0 µM
  growth inhibition: 90% (active)
[4]; at 100.0 µM
  growth inhibition: 98% (active)
[5]; at 1.2 µM
  growth inhibition: -11%
[5]; at 3.7 µM
  growth inhibition: -9%
[5]; [15]
  growth inhibition: 15%
[5]; at 11.0 µM
  growth inhibition: 15%
[5]; at 33.0 µM
  growth inhibition: 98% (active)
[5]; [16]
  growth inhibition: 99% (active)
[5]; at 50.0 µM
  growth inhibition: 93.6% (active)
[5]; at 100.0 µM
  growth inhibition: 98% (active)
[6]; at 1.2 µM
  growth inhibition: 4%
[6]; at 3.7 µM
  growth inhibition: -18%
[6]; at 11.0 µM
  growth inhibition: 43%
[6]; at 33.0 µM
  growth inhibition: 98% (active)
[6]; at 100.0 µM
  growth inhibition: 98% (active)
[7]; [15]
  growth inhibition: 56%
[7]; [16]
  growth inhibition: 99% (active)
[7]; at 50.0 µM
  growth inhibition: 90.4% (active)
[8]; at 1.2 µM
  growth inhibition: -66%
[8]; at 3.7 µM
  growth inhibition: -74%
[8]; at 11.0 µM
  growth inhibition: 20%
[8]; at 33.0 µM
  growth inhibition: 97% (active)
[8]; at 100.0 µM
  growth inhibition: 98% (active)
[9]; [15]
  growth inhibition: 13%
[9]; [16]
  growth inhibition: 98% (active)
[9]; at 50.0 µM
  growth inhibition: 91.8% (active)
[10]; at 1.2 µM
  growth inhibition: -14%
[10]; at 3.7 µM
  growth inhibition: -24%
[10]; [15]
  growth inhibition: 37%
[10]; at 11.0 µM
  growth inhibition: 2%
[10]; at 33.0 µM
  growth inhibition: 97% (active)
[10]; [16]
  growth inhibition: 99% (active)
[10]; at 50.0 µM
  growth inhibition: 89.2% (active)
[10]; at 100.0 µM
  growth inhibition: 98% (active)
[11]; at 1.2 µM
  growth inhibition: -23%
[11]; at 3.7 µM
  growth inhibition: -24%
[11]; at 11.0 µM
  growth inhibition: 35%
[11]; at 33.0 µM
  growth inhibition: 98% (active)
[11]; at 100.0 µM
  growth inhibition: 98% (active)
[12]; at 1.2 µM
  growth inhibition: -21%
[12]; at 3.7 µM
  growth inhibition: -14%
[12]; at 11.0 µM
  growth inhibition: 37%
[12]; at 33.0 µM
  growth inhibition: 98% (active)
[12]; at 100.0 µM
  growth inhibition: 98% (active)
[13]; [15]
  growth inhibition: 54%
[13]; [16]
  growth inhibition: 98% (active)
[13]; at 50.0 µM
  growth inhibition: 87.5% (active)
[14]; at 1.2 µM
  growth inhibition: -13%
[14]; at 3.7 µM
  growth inhibition: -13%
[14]; at 11.0 µM
  growth inhibition: 70% (active)
[14]; at 33.0 µM
  growth inhibition: 98% (active)
[14]; at 100.0 µM
  growth inhibition: 98% (active)

## CCOC(=O)CNC(=O)c1[nH]cnc1/N=N/N(C)C
[1]; at 1.2 µM
  growth inhibition: -12%
[1]; at 3.7 µM
  growth inhibition: -11%
[1]; at 11.0 µM
  growth inhibition: -12%
[1]; at 33.0 µM
  growth inhibition: 6%
[1]; at 100.0 µM
  growth inhibition: 98% (active)
[2]; at 1.2 µM
  growth inhibition: 8%
[2]; at 3.7 µM
  growth inhibition: 9%
[2]; at 11.0 µM
  growth inhibition: 12%
[2]; at 33.0 µM
  growth inhibition: 12%
[2]; at 100.0 µM
  growth inhibition: 98% (active)
[3]; at 1.2 µM
  growth inhibition: -23%
[3]; at 3.7 µM
  growth inhibition: -21%
[3]; at 11.0 µM
  growth inhibition: -21%
[3]; at 33.0 µM
  growth inhibition: -30%
[3]; at 100.0 µM
  growth inhibition: -13%
[4]; at 1.2 µM
  growth inhibition: -5%
[4]; at 3.7 µM
  growth inhibition: 4%
[4]; [15]
  growth inhibition: -10%
[4]; at 11.0 µM
  growth inhibition: 2%
[4]; at 33.0 µM
  growth inhibition: 5%
[4]; [16]
  growth inhibition: 7%
[4]; at 50.0 µM
  growth inhibition: 89.6% (active)
[4]; at 100.0 µM
  growth inhibition: 97% (active)
[5]; at 1.2 µM
  growth inhibition: -8%
[5]; at 3.7 µM
  growth inhibition: -10%
[5]; [15]
  growth inhibition: -7%
[5]; at 11.0 µM
  growth inhibition: -8%
[5]; at 33.0 µM
  growth inhibition: -6%
[5]; [16]
  growth inhibition: -17%
[5]; at 50.0 µM
  growth inhibition: 90.3% (active)
[5]; at 100.0 µM
  growth inhibition: 98% (active)
[6]; at 1.2 µM
  growth inhibition: 2%
[6]; at 3.7 µM
  growth inhibition: 2%
[6]; at 11.0 µM
  growth inhibition: 1%
[6]; at 33.0 µM
  growth inhibition: 1%
[6]; at 100.0 µM
  growth inhibition: 97% (active)
[7]; [15]
  growth inhibition: -12%
[7]; [16]
  growth inhibition: -7%
[7]; at 50.0 µM
  growth inhibition: 89.5% (active)
[8]; at 1.2 µM
  growth inhibition: 26%
[8]; at 3.7 µM
  growth inhibition: 23%
[8]; at 11.0 µM
  growth inhibition: 17%
[8]; at 33.0 µM
  growth inhibition: 44%
[8]; at 100.0 µM
  growth inhibition: 98% (active)
[9]; [15]
  growth inhibition: -1%
[9]; [16]
  growth inhibition: 35%
[9]; at 50.0 µM
  growth inhibition: 90.5% (active)
[10]; at 1.2 µM
  growth inhibition: 22%
[10]; at 3.7 µM
  growth inhibition: 31%
[10]; [15]
  growth inhibition: 3%
[10]; at 11.0 µM
  growth inhibition: 29%
[10]; at 33.0 µM
  growth inhibition: 62%
[10]; [16]
  growth inhibition: 96% (active)
[10]; at 50.0 µM
  growth inhibition: 91.4% (active)
[10]; at 100.0 µM
  growth inhibition: 98% (active)
[11]; at 1.2 µM
  growth inhibition: 13%
[11]; at 3.7 µM
  growth inhibition: 5%
[11]; at 11.0 µM
  growth inhibition: 4%
[11]; at 33.0 µM
  growth inhibition: 2%
[11]; at 100.0 µM
  growth inhibition: 98% (active)
[12]; at 1.2 µM
  growth inhibition: 10%
[12]; at 3.7 µM
  growth inhibition: 1%
[12]; at 11.0 µM
  growth inhibition: -2%
[12]; at 33.0 µM
  growth inhibition: 9%
[12]; at 100.0 µM
  growth inhibition: 98% (active)
[13]; [15]
  growth inhibition: -30%
[13]; [16]
  growth inhibition: 59%
[13]; at 50.0 µM
  growth inhibition: 71.5% (active)
[14]; at 1.2 µM
  growth inhibition: 0%
[14]; at 3.7 µM
  growth inhibition: -11%
[14]; at 11.0 µM
  growth inhibition: -13%
[14]; at 33.0 µM
  growth inhibition: -3%
[14]; at 100.0 µM
  growth inhibition: 98% (active)
